Results published in PubChem BioAssay AID1159580 (chemical genetic matrix, 2015).
“And” between values parts separate entries of the source, which are not always exact repeats. Equal entries are not always repeated. Screen size: about 5,500 compounds; about 2,000 (36%) were called active. Another 18% or so got no clear call; they are omitted. Rule as the data show it: active = normalized growth mostly below about 0.91 (no sharp cut-off); inconclusive = no clear call, values can overlap the other calls; inactive = mostly above about 0.92. This is one part of the list.

Test: chemical genetic growth profiling, strain panel (AID 1159580);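 also: tested at 20 µM; growth read once vehicle control cultures reached saturation at 30 °C; 1 = growth at the plate median or of vehicle wells; lower values mean less growth of the strain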
Details: growth OD

Measured: normalized growth

NC(N)=Nc1nc(CSCCC(N)=NS(N)(=O)=O)cs1
inactive: S. cerevisiae deletion strains, locus YKL009W, strain mrt4, hits give low values 1.04 | S. cerevisiae deletion strains, locus YKL068W, hits give low values 1.01 | S. cerevisiae deletion strains, locus YKL085W, strain MDH1 (second series), hits give low values 0.987 | S. cerevisiae deletion strains, locus YKL085W, strain MDH1, hits give low values 0.987 | S. cerevisiae deletion strains, locus YKL160W, strain elf1, hits give low values 0.974 | S. cerevisiae deletion strains, locus YKL190W, strain CNB1, hits give low values 1 | S. cerevisiae deletion strains, locus YKR001C, strain vps1, hits give low values 1.01 | S. cerevisiae deletion strains, locus YKR026C, strain gcn3, hits give low values 0.981 | S. cerevisiae deletion strains, locus YKR091W, strain srl3, hits give low values 0.97 | S. cerevisiae deletion strains, locus YLL001W, strain dnm1, hits give low values 0.933 | S. cerevisiae deletion strains, locus YLL026W, hits give low values 0.992 | S. cerevisiae deletion strains, locus YLL041C, strain sdh2, hits give low values 0.995 | S. cerevisiae deletion strains, locus YLR027C, strain aat2, hits give low values 0.987 | S. cerevisiae deletion strains, locus YLR039C, strain RIC1, hits give low values 0.979 | S. cerevisiae deletion strains, locus YLR058C, strain SHM2, hits give low values 1.02 | S. cerevisiae deletion strains, locus YLR102C, strain apc9, hits give low values 1.01 | S. cerevisiae deletion strains, locus YLR113W, strain HOG1, hits give low values 0.97 | S. cerevisiae deletion strains, locus YLR221C, strain rsa3, hits give low values 0.99 | S. cerevisiae deletion strains, locus YLR258W, strain gsy2, hits give low values 0.998 | S. cerevisiae deletion strains, locus YLR262C, strain YPT6 (second series), hits give low values 0.961 | S. cerevisiae deletion strains, locus YLR262C, strain YPT6, hits give low values 0.979 | S. cerevisiae deletion strains, locus YLR268W, strain sec22, hits give low values 1.05 | S. cerevisiae deletion strains, locus YLR320W, strain mms22, hits give low values 1.01 | S. cerevisiae deletion strains, locus YLR330W, strain CHS5, hits give low values 0.996 | S. cerevisiae deletion strains, locus YLR342W, strain FKS1 (second series), hits give low values 1.02 | S. cerevisiae deletion strains, locus YLR342W, strain FKS1, hits give low values 0.983 | S. cerevisiae deletion strains, locus YLR357W, strain rsc2, hits give low values 1.04 | S. cerevisiae deletion strains, locus YLR370C, strain arc18, hits give low values 0.972 | S. cerevisiae deletion strains, locus YLR371W, strain rom2, hits give low values 1.01 | S. cerevisiae deletion strains, locus YLR384C, strain iki3, hits give low values 0.963 | S. cerevisiae deletion strains, locus YLR418C, strain cdc73, hits give low values 0.999 | S. cerevisiae deletion strains, locus YML016C, strain PPZ1, hits give low values 0.997 | S. cerevisiae deletion strains, locus YML032C, strain rad52, hits give low values 1.02 | S. cerevisiae deletion strains, locus YML120C, strain ndi1, hits give low values 0.977 | S. cerevisiae deletion strains, locus YML124C, strain tub3, hits give low values 1 | S. cerevisiae deletion strains, locus YMR058W, strain fet3, hits give low values 0.991 | S. cerevisiae deletion strains, locus YMR078C, strain ctf18, hits give low values 1.02 | S. cerevisiae deletion strains, locus YMR125W, strain sto1, hits give low values 0.956 | S. cerevisiae deletion strains, locus YMR129W, hits give low values 0.99 | S. cerevisiae deletion strains, locus YMR205C, strain PFK2, hits give low values 0.988 | S. cerevisiae deletion strains, locus YMR223W, strain ubp8, hits give low values 1.01 | S. cerevisiae deletion strains, locus YMR231W, strain pep5, hits give low values 0.971 | S. cerevisiae deletion strains, locus YMR263W, strain SAP30, hits give low values 1.01 | S. cerevisiae deletion strains, locus YMR307W, strain GAS1, hits give low values 0.95 | S. cerevisiae deletion strains, locus YNL067W, strain RPL9B, hits give low values 1.01 | S. cerevisiae deletion strains, locus YNL071W, strain lat1, hits give low values 0.996 | S. cerevisiae deletion strains, locus YNL128W, strain TEP1, hits give low values 1.01 | S. cerevisiae deletion strains, locus YNL153C, strain GIM3, hits give low values 1.01 | S. cerevisiae deletion strains, locus YNL175C, strain NOP13, hits give low values 1.01 | S. cerevisiae deletion strains, locus YNL183C, strain NPR1, hits give low values 0.931 | S. cerevisiae deletion strains, locus YNL197C, strain WHI3, hits give low values 1.01 | S. cerevisiae deletion strains, locus YNL209W, strain ssb2, hits give low values 0.993 | S. cerevisiae deletion strains, locus YNL224C, strain SQS1, hits give low values 0.986 | S. cerevisiae deletion strains, locus YNL233W, strain BNI4, hits give low values 1.01 | S. cerevisiae deletion strains, locus YNL248C, strain rpa49, hits give low values 0.994 | S. cerevisiae deletion strains, locus YNL250W, strain rad50, hits give low values 1 | S. cerevisiae deletion strains, locus YNL271C, strain bni1, hits give low values 1.01 | S. cerevisiae deletion strains, locus YNL298W, strain CLA4, hits give low values 1.02 | S. cerevisiae deletion strains, locus YNL307C, strain MCK1, hits give low values 1.01 | S. cerevisiae deletion strains, locus YNL322C, strain KRE1 (second series), hits give low values 0.963 | S. cerevisiae deletion strains, locus YNL322C, strain KRE1, hits give low values 1 and 1.01 | S. cerevisiae deletion strains, locus YNR049C, strain mso1, hits give low values 0.972 | S. cerevisiae deletion strains, locus YNR052C, strain pop2, hits give low values 1.02 | S. cerevisiae deletion strains, locus YOL006C, strain TOP1, hits give low values 1.06 | S. cerevisiae deletion strains, locus YOL012C, strain htz1 0.851 | S. cerevisiae deletion strains, locus YOL147C, strain pex11, hits give low values 1.01 | S. cerevisiae deletion strains, locus YOR001W, strain rrp6, hits give low values 0.972 | S. cerevisiae deletion strains, locus YOR061W, strain CKA2, hits give low values 1 | S. cerevisiae deletion strains, locus YOR069W, strain VPS5, hits give low values 1.01 | S. cerevisiae deletion strains, locus YOR070C, strain gyp1, hits give low values 0.982 | S. cerevisiae deletion strains, locus YOR080W, strain dia2, hits give low values 0.97 | S. cerevisiae deletion strains, locus YOR083W, strain WHI5 (second series), hits give low values 0.992 | S. cerevisiae deletion strains, locus YOR083W, strain WHI5, hits give low values 0.965 | S. cerevisiae deletion strains, locus YOR106W, strain vam3, hits give low values 0.96 | S. cerevisiae deletion strains, locus YOR136W, strain idh2, hits give low values 1 | S. cerevisiae deletion strains, locus YOR144C, strain elg1, hits give low values 1.01 | S. cerevisiae deletion strains, locus YOR184W, strain ser1, hits give low values 1 | S. cerevisiae deletion strains, locus YOR231W, strain MKK1, hits give low values 0.959 | S. cerevisiae deletion strains, locus YOR265W, strain rbl2, hits give low values 0.986 | S. cerevisiae deletion strains, locus YOR270C, strain vph1, hits give low values 0.966 | S. cerevisiae deletion strains, locus YOR290C, strain snf2, hits give low values 1 | S. cerevisiae deletion strains, locus YOR316C, strain cot1, hits give low values 1 | S. cerevisiae deletion strains, locus YPL051W, strain arl3, hits give low values 0.99 | S. cerevisiae deletion strains, locus YPL055C, strain LGE1, hits give low values 0.97 | S. cerevisiae deletion strains, locus YPL078C, strain atp4, hits give low values 0.968 | S. cerevisiae deletion strains, locus YPL106C, strain sse1, hits give low values 0.999 | S. cerevisiae deletion strains, locus YPL240C, strain hsp82, hits give low values 1 | S. cerevisiae deletion strains, locus YPL241C, strain CIN2, hits give low values 0.997 and 1.01 | S. cerevisiae deletion strains, locus YPL256C, strain CLN2, hits give low values 0.961 | S. cerevisiae deletion strains, locus YPR119W, strain clb2, hits give low values 1 | S. cerevisiae deletion strains, locus YPR141C, strain kar3, hits give low values 1 | S. cerevisiae deletion strains, locus YPR163C, strain tif3, hits give low values 1.02 | S. cerevisiae deletion strains, locus YPR167C, strain met16, hits give low values 1.01 | S. cerevisiae deletion strains, strain wtn01, hits give low values 1.02 | S. cerevisiae strains, strain wild type, hits give low values 1
